Glioma ERSR ind: ER stress response induction in glioma | AID 602332 | U87-MG GRP78 promoter luciferase reporter, 16 h | 420,000 compounds, 0.02% hits | Potency, µM, hits mostly activators; also: series mostly up to about 76 µM; nearly all actives have a fitted effect of over 35% in size
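Stably transfected U87-MG glioma cells carrying a GRP78-based luciferase sensor; 16 h compound incubation. Luminescence end-point read 10 min after Bright-Glo addition at room temperature.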
WRN helicase inh: WRN helicase (human) inhibition; Q14191; WRN helicase unwinding, fluorescent forked duplex, kinetic; Potency, µM (highest dose often 114 µM), usual class: inhibitors; 360,000 compounds, 0.46% hits; also: nearly all actives have a fitted effect of over 55% in size
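Primary qHTS, 1536-well format. 20 nM WRN + compound, 15 min RT; start with 100 nM forked fluorophore/quencher duplex, 2 mM ATP (final); kinetic read ex 525/em 598 nm.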
Pin1 inh: human Pin1 inhibition. Q13526. Pin1 FP peptide displacement, HiFluor488, 10 min. Potency, µM (titrated, usually from 115 µM), actives largely listed as inhibitors. 390,000 compounds, 0.009% hits. AID 504891; active = well fitted inhibition curve with a large enough effect in the polarisation, with a control signal flat, not every such curve was filed as active; inconclusive = small, poorly fitted or top-dose-only effect, or effect the other way, or a change in a side signal; inactive = no such curve, though single readings can be large or run the other way; the % refers to the polarisation
Target sequence (Q13526 whole entry, looked up): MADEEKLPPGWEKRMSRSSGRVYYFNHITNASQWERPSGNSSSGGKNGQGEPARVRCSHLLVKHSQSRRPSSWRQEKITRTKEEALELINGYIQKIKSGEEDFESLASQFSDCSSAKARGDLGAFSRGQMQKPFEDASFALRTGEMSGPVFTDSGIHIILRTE
PGK inhibitor: blocks T. brucei phosphoglycerate kinase; P07378; PGK/GAPDH coupled, Kinase-Glo luminescence, 60 min; Potency, µM (highest dose often 57.5 µM), actives largely listed as inhibitors; 380,000 compounds, 0.043% hits; AID 602233; also: nearly all actives have a fitted effect of over 60% in size
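Luminescent ATP detection (Kinase-Glo Plus) follows a 60-minute room-temperature incubation, with wells lacking PGK as controls. Buffer: 100 mM TEA (pH 7.6), 5 mM MgCl2, 0.01% Tween-20. Coupling enzyme GAPDH (100 nM final) supplies unstable 1,3-BPG in-well.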
PI5P4Ka inh: inhibitors of human PI5P4K alpha; PI5P4Kalpha enzyme, ADP-Glo luminescence, 60 min; active compounds read low; AID 652105; max response, %; 330,000 compounds, 1.2% hits; active = max response of -50% or lower; inconclusive = between -30% and -50%; inactive = -30% or higher; also: value at the top dose of about 77 µM
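Single end-point luminescence (ADP-Glo) quantified ADP from PI5P4Kalpha turnover; ATP 5 microM final, 1 h at RT, 0.1% CHAPS and 0.28 mM EGTA in HEPES pH 7.4.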
FEN1 inh: inhibitors of human flap endonuclease 1 | P39748 | Recombinant FEN1 flap cleavage, fluorescence, 15 min | Potency, µM (doses to about 114 µM), hits mostly inhibitors | 390,000 compounds, 0.35% hits | AID 588795; also: nearly all actives have a fitted effect of over 65% in size
Target sequence (P39748 whole entry, looked up): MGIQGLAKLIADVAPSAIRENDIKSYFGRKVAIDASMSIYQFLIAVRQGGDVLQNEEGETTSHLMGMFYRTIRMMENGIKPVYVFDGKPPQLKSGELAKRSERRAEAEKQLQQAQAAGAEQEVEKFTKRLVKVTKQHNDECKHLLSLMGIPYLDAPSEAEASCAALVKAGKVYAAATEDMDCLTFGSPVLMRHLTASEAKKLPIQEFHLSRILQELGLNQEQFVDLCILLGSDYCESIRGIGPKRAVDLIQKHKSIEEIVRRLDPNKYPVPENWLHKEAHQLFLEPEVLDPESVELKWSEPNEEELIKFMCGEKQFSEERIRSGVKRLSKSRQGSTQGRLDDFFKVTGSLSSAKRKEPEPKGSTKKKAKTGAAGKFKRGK
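Enzyme 10 nM, 15 min RT preincubation with compound; start with substrate 50 nM final; reads at 0 and 15 min; qHTS titration, four-parameter Hill fit.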
Numbers stand for hits; . = inactive; ? = inconclusive; / = not tested or not shown; [ ] = another dose, or the depositor's remark. Only some compounds are listed: those with a hit (about 1.3% of all), similar ones and a draw of the others. Unless noted, calls follow the shape of the dose curve; as a rule, active = well fitted curve in the direction sought with a large enough effect; inconclusive = small, poorly fitted or top-dose-only effect, or another doubt; inactive = no such curve, though single readings can be large; an effect the other way counts as inactive or inconclusive.

SMILES | Glioma ERSR ind | WRN helicase inh | Pin1 inh | PGK inhibitor | PI5P4Ka inh | FEN1 inh
Cc1cc(/C=C2\SC(=S)NC2=O)c(C)n1-c1ccccc1 | . | . | ? | . | -83 | .
CC(=O)Nc1sc2c(c1-c1ccccc1)CCNC2 | / | / | . | / | / | /
COc1ccc(CN(Cc2ccccc2)C(=O)c2ccccc2O)cc1 | / | / | . | / | / | /
Cc1[nH]n2cnnc2c(=O)c1Br | . | . | . | . | -51.2 | .
CCOC(=O)C1=C(C)N(CCCC(=O)O)C(=O)NC1c1ccc(Cl)cc1 (stereo not given) | . | . | . | . | -93 | .
Cc1ccc(CNC(=O)c2cccc3c2C(=O)c2ccc(N4CCOCC4)cc2S3(=O)=O)cc1 | . | . | . | . | . | .
O=c1cc(-c2ccccc2)oc2c1ccc1ccccc12 | . | / | / | / | / | /
Cc1[nH]n(-c2ncc(-c3ccccc3)s2)c(=O)c1C(c1ccc(Br)cc1)C(C#N)C#N (stereo not given) | . | ? | / | . | -69.7 | ?
CC(=C1SC(=S)NC1=O)c1ccccc1 | . | .[11.6 µM] | . | . | -54 | .
CCCCCNC(=O)C(c1ccccc1F)n1c(=O)c(-c2ccco2)nc2ccccc21 (stereo not given) | / | . | / | / | -64 | /
C=CCOc1ccc(Br)cc1/C=N/O | . | . | . | . | . | .
COc1cccc(-c2nc3cc4c(cc3cc2CN(C(=O)c2cccs2)C2CC2)CCC4)c1OC | . | / | / | / | / | /
CC(C)N1[N]C(=C2C=c3cc(O)ccc3=N2)c2c(N)ncnc21 | . | / | / | / | / | /
O=C(COC(=O)C1CC(=O)N(Cc2ccco2)C1)c1ccc(OC(=O)c2ccco2)cc1 (stereo not given) | . | 35.5µM | ? | ? | -63.3 | ?
CCOc1ccc(S(=O)(=O)N(CC(=O)N/N=C/c2ccc(-c3ccc([N+](=O)[O-])cc3)o2)c2ccccc2)cc1 | . | . | . | . | -67 | .
Cn1c2cc(CO)sc2c2cnn(Cc3ccccc3F)c(=O)c21 | / | / | . | / | / | /
CC(=O)Oc1ccc(-c2cc3c(OC(C)=O)cc(OC(C)=O)cc3oc2=O)cc1 | . | . | . | . | -56 | .
Cc1ccc(/C=C2\SC(=S)N(C3CCS(=O)(=O)C3)C2=O)o1 (stereo not given) | . | ? | ? | . | -53 | ?
COc1ccc(-c2ccc(C(=O)N3CCc4c(cnc(C)c4CNS(=O)(=O)N(C)C)C3)o2)cc1 | . | / | / | / | / | /
CC(=O)NCC(=O)NCC1Cc2cc(C)cc(-c3ccccn3)c2O1 (stereo not given) | . | / | / | / | / | /
CCCCN(CC)c1nc(N)c(C#N)c(CC#N)c1C#N | . | . | ? | . | -71 | .
O=C(CSc1ncccc1C(=O)O)Nc1ccc2c(c1)OCCO2 | . | . | . | . | -52 | .
O=C(O)CN1C(=O)/C(=C\c2cc(Br)ccc2OCc2ccccc2F)SC1=S | . | .[11.6 µM] | / | / | . | ?
CCC1(C2CCN(C(=O)c3cc(F)ccc3F)CC2)NC(=O)N(CCc2scnc2C)C1=O (stereo not given) | . | / | / | / | / | /
C=C1C(=O)C23C(O)C1CCC2C12CCCC(C)(COC(C)=O)C1C(O)C3(O)OC2 (stereo not given) | . | 18µM | . | . | . | .
SMILES | Glioma ERSR ind | WRN helicase inh | Pin1 inh | PGK inhibitor | PI5P4Ka inh | FEN1 inh
O=[N+]([O-])c1cccc(/C=N\N=C2c3ccccc3-c3ccccc32)c1O | . | . | . | . | -54 | .
CC(Sc1nc2ccc(C(=O)c3ccccc3)cc2[nH]1)C(=O)O (stereo not given) | . | ? | . | . | -52 | .
Cc1cnc(-n2ncc(C(=O)NCCc3ccccn3)c2C)nc1-c1ccc(F)cc1 | . | / | / | / | / | /
Cc1ccc(C(=O)Nc2nc(-c3ccccn3)cs2)o1 | . | . | . | . | . | .
O=C(C1=C(O)C(=O)N(c2nccs2)C1c1ccccc1)c1cc2ccccc2o1 (stereo not given) | . | . | ? | . | -52 | .
Cc1cc(C(F)(F)F)nn1Cc1n[nH]c(=S)n1Cc1ccccc1 | . | . | . | . | -54 | .
Cc1ccc2c(c1)S/C(=C/c1ccc[n+](C)c1)N2CCO | . | . | . | . | . | ?
CC(=O)Oc1cccc2c1C(=O)c1c(OC(C)=O)cc(C(=O)O)cc1C2=O | . | . | ? | . | -76 | .
COc1cc(F)cc(F)c1[S+](=O)([O-])N1CCN([S+](=O)([O-])c2ccc3c(c2)OCCO3)CC1 | / | / | . | / | / | /
O=C(CSc1ccncc1)NCC1Cc2cccc(-c3cncnc3)c2O1 (stereo not given) | . | / | / | / | / | /
Cc1ccc(C(=O)Nc2cnn(-c3ccc(C(=O)N(C)Cc4n[nH]c5c4CCCC5)cc3)c2)c(C)c1 | . | / | / | / | / | /
Cc1ncc2c(c1CNC(=O)c1ccccc1F)CCN(C(=O)c1ccc3c(c1)OCCO3)C2 | . | / | / | / | / | /
Cc1cc(-c2[nH]nc3c2C(c2ccsc2)C(C#N)=C(N)O3)c(C)s1 (stereo not given) | . | . | . | . | -52 | .
CCOC(=O)C1=C(C)N(CCCCCC(=O)O)C(=O)NC1c1ccc(Br)cc1 (stereo not given) | . | . | . | . | . | .
O=C(COC(=O)c1ccccc1C(=O)c1ccccc1)Nc1cccc([N+](=O)[O-])c1 | . | . | . | . | . | .
O=C(CSc1n[nH]c(-c2ccncc2)n1)c1ccccc1 | . | . | . | .[11.5 µM] | / | .
CCOC(=O)C1=C(C)N(CCCCCC(=O)O)C(=O)NC1c1cccc([N+](=O)[O-])c1 (stereo not given) | . | . | . | . | . | .
O=C1C=CC(=O)N1c1ccc(-c2nc3ccccc3o2)cc1 | . | . | / | . | -60 | /
CC(C)(C)c1ccc(Nc2nc(C#N)nc(NC3CCCC3)n2)cc1 | / | / | . | / | / | /
CN1CCCc2cc(/C=C/c3ccnc4ccccc34)ccc21 | . | / | / | / | / | ?
CCOC(=O)Nc1cc2c(c(N)n1)N=C(c1ccccc1)CN2 | . | 56µM | ? | . | -68 | ?
COc1cccc(/C=C2\SC(=O)NC2=O)c1OCc1ccc(C(=O)O)cc1 | . | . | . | . | -87 | .
COc1ccc(C2Nc3ccccc3C(=O)N2Cc2ccccc2)cc1COc1ccc(NC(=O)c2ccccc2)cc1 (stereo not given) | / | / | . | / | / | /
Cc1ccc(C(=O)NCCc2nnc3n2CCN(Cc2ccnc4ccccc24)CC3)c(C)c1 | . | / | / | / | / | /
CC(=O)c1cccc(NC(=O)c2cnn3ccccc23)c1 | . | . | . | . | ? | .

Compound activity deposited in PubChem by National Center for Advancing Translational Sciences (NCATS).
